Calls of active or inactive are those of the source. The calls were made as follows: active = hit-call score of the fitted dose curve at least 0.9, where 1 is the maximum; inactive = score below 0.9.

A word on the AC50: it is the concentration giving half of the maximal activity seen.

The nature of this assay: CCTE_Shafer_MEA_acute_burst_percentage_mean: CCTE's Neural Acute Assay for Percentage of Spikes in a Burst, Shafer Lab (AID 2284017).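 As to AC50: curve fitted for loss of signal so potency reflects decreased burst percentage.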 Here is the method:
CCTE_Shafer_MEA_acute assay is conducted using Axion Biosystems 48 well microelectrode array (MEA) plates and Maestro recording system. Each well of the MEA plate contains a grid of 16 microelectrodes embedded in the culture surface. Electrically active cells, such as neurons, can be cultured over the electrodes, and electrical activity in these cells can be recorded extracellularly. The spontaneous firing of neurons is captured from each electrode on a microsecond timescale providing both temporally and spatially precise data. […] The CCTE_Shafer_MEA_acute assay uses primary cultures of rat cortical neurons. As these cultures mature over time, neural networks develop functional activity and form cohesive networks in which electrical activity can be highly coordinated. Baseline 40-minute recordings are made on days post-plating 13 or 15, followed by a secondary 40-minute recording after chemical exposure.CCTE_Shafer_MEA_acute_burst_percentage_mean is a component of the CCTE_Shafer_MEA_acute assay. It measures the percentage of spikes (action potential firing) in a single-electrode burst (temporally-clustered groups of spikes) as the number of spikes in bursts divided by the total number of spikes during a recording in a microelectrode array (MEA) using Axion Biosystems Maestro 768 channel amplifier with the AxIS adaptive spike detector. The average of the burst percentages across electrodes is calculated to report a well-level value. The recordings before and after chemical treatment are used to calculate a percent change in the mean burst percentage in each well.Data from the assay component CCTE_Shafer_MEA_acute_burst_percentage_mean was analyzed into 1 assay endpoint. This assay endpoint, CCTE_Shafer_MEA_acute_burst_percentage_mean, was analyzed in the negative analysis fitting direction relative to DMSO as the negative control and baseline of activity. Using a type of functional reporter, gain or loss-of-signal activity can be used to understand electrical activity.
Spontaneous activity in the cortical cultures was recorded using an Axion Biosystems Maestro 768 channel amplifier and Axion Integrated Studios (AxIS) v1.8 (or later) software. The amplifier recorded from all channels simultaneously (gain = 1200 x; sampling rate = 12.5 kHz/channel): raw signals were filtered with a Butterworth band-pass filter (300-5000 Hz), which filters out slower local field potentials leaving only fast potentials, i.e., "spikes", arising from extracellular currents associated with action potentials (Pine 2006; Wheeler and Nam 2011). On-line spike detection of filtered signals was conducted with the AxIS adaptive spike detector, using a threshold of 8x the root mean squared (rms) noise on each channel. Any electrodes with rms noise levels greater than 5 uV were grounded (e.g., no data were recorded). Once grounded, an electrode was grounded for the duration of the experiment. All recordings were conducted at 37 C. Wells were deemed usable if on the day of the exposure >/= 10 electrodes were active (defined as >/= 5 spikes/min). On DIV 13 or 15, a minimum of three wells from one cortical culture preparation were treated with each compound (0.03-40 uM). Prior to recording baseline activity, each mwMEA plate was placed in the Maestro at 37 C and allowed to sit for 20 min while firing rates stabilized. Baseline activity (40 min) was recorded before the addition of each compound. An additional 40 min of spontaneous activity was recorded in the presence of each compound. Changes in network parameters relative to baseline were assessed following compound treatment.
In the case of `CO[Si](OC)(OC)c1ccccc1`, the outcome was inactive.

`C=C[Si](OC(C)=O)(OC(C)=O)OC(C)=O`: the call was inactive.

As to `CN1C(=O)N(C)C(O)C1O` (stereo unspecified), the outcome was inactive.

On to `O=C(c1ccc(O)cc1)c1ccc(O)cc1O`, for which the compound was called inactive.

Turning to `CCO[Si](C)(OCC)OCC`, the outcome was inactive.

For `Nc1ncn([C@@H]2O[C@H](CO)[C@@H](O)[C@H]2O)c(=O)n1`, the AC50 is 8.06 µM (active).

On to `O=C1CCCN1CCO`, for which the compound was called inactive.

Take `CCCCC(CC)COC(=O)c1ccccc1O` (stereo unspecified): the call was inactive.

On to `Nc1ccc(N)c(Cl)c1`, for which the compound was called inactive.

Take `CCCCC(CC)COCC1CO1` (stereo unspecified): the result was inactive.

Turning to `CCOC(=O)c1ccccc1C(=C1C=C(Br)C(=O)C(Br)=C1)c1cc(Br)c(O)c(Br)c1`, the call was inactive.

Source of the values: PubChem BioAssay (EPA / NIEHS).
